The values below come from the supplement of paper PMC10849652.

Targets with a hit are over-represented here; the source holds about 8,800 in all. About 0.5% of all pairs of compound and target were hits.

Chain of UniProt Q9UPT9 (Q9UPT9 whole entry, looked up): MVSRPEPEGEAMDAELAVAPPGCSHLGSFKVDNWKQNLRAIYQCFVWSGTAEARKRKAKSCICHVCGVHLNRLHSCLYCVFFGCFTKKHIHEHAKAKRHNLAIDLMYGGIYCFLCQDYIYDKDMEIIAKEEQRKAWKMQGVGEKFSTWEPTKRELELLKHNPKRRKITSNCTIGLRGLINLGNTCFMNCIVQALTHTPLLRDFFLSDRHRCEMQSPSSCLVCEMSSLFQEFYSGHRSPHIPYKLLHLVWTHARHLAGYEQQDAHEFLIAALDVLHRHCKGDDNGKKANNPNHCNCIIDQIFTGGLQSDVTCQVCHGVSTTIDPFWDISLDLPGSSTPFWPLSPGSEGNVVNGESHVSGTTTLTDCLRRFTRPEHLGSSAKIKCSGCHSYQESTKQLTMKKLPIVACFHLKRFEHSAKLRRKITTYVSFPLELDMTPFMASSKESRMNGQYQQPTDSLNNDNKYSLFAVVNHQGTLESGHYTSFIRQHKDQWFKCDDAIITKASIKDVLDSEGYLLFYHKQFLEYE
Chain of UniProt P42768 (P42768 whole entry, looked up): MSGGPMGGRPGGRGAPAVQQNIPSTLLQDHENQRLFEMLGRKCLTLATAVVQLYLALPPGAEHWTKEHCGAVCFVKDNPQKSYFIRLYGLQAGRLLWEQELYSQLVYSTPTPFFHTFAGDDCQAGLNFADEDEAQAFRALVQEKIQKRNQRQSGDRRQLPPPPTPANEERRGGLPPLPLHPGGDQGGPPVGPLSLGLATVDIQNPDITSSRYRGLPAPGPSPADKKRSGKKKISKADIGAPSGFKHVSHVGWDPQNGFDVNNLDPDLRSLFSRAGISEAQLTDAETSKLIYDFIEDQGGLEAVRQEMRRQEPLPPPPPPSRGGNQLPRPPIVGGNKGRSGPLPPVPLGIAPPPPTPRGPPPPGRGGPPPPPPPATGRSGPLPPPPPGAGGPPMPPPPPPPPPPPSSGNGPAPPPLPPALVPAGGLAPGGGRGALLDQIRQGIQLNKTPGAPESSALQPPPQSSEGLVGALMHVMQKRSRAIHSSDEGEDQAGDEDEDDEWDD
Chain of UniProt Q9H3U1 (Q9H3U1 whole entry, looked up): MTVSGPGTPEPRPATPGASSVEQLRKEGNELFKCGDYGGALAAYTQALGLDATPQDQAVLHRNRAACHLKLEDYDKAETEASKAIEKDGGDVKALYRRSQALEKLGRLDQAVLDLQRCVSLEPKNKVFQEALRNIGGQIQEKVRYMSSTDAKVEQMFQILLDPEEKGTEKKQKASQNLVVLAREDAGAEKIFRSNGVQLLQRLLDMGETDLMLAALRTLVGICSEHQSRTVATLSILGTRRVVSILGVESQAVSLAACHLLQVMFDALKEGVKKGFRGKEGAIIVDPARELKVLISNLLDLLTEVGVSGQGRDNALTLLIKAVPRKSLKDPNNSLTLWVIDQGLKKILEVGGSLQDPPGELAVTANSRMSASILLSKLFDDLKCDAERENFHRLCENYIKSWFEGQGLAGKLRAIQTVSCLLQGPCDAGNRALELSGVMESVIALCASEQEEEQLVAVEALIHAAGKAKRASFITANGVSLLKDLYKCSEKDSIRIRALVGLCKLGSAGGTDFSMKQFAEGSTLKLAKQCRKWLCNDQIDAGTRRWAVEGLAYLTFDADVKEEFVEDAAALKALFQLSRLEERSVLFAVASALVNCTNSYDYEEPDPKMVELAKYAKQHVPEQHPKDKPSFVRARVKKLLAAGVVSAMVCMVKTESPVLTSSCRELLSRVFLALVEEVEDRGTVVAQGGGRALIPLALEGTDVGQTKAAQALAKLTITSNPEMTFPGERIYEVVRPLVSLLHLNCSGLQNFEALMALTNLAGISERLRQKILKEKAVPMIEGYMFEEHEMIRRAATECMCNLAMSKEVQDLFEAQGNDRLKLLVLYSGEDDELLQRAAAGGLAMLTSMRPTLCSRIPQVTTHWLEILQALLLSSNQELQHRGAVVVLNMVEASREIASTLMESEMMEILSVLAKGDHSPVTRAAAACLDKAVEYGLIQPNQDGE
Chain of UniProt Q5SVZ6 (Q5SVZ6 whole entry, looked up): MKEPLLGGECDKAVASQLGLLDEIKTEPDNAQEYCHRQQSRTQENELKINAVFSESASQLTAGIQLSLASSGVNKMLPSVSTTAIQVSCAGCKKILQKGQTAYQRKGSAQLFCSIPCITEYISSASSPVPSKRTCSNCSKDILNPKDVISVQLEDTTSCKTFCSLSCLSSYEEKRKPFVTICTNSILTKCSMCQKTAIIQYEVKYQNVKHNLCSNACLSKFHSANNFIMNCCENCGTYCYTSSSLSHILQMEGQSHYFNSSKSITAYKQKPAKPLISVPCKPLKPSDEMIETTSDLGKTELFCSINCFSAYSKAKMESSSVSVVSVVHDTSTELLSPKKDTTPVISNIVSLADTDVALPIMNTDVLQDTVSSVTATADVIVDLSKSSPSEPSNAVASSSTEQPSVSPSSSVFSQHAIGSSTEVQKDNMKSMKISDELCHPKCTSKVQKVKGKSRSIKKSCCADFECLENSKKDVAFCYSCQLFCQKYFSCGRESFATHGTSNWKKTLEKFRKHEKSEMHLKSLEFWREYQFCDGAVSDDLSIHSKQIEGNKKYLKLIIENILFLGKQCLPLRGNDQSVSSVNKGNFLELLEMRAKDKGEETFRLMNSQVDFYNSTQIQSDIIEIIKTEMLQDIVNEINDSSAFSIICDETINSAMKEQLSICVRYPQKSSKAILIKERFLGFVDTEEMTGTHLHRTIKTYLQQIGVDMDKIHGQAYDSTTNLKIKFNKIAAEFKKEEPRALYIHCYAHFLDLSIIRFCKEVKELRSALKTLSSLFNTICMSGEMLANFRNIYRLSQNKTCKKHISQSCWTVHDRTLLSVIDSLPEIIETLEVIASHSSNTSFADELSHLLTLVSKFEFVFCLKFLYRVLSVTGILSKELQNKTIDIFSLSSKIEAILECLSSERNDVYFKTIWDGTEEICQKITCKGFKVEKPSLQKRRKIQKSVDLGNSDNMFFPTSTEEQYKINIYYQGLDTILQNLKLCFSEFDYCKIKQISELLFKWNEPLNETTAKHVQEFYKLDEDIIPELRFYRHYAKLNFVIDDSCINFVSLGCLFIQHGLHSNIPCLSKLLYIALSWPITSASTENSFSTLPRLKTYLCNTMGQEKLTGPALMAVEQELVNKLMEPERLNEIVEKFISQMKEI
Chain of UniProt Q5MNZ9 (Q5MNZ9 whole entry, looked up): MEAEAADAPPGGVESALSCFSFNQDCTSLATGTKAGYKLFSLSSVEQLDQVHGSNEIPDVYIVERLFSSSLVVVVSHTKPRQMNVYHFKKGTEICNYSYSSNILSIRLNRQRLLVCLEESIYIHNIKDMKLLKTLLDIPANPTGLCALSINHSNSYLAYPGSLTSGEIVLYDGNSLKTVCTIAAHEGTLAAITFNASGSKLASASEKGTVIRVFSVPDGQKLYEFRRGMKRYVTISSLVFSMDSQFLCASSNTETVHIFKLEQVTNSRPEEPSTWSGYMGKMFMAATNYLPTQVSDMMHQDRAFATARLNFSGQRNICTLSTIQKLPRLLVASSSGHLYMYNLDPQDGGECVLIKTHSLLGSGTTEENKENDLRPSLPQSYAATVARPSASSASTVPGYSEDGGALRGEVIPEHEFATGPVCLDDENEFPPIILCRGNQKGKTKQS
Chain of UniProt Q9HCS7 (Q9HCS7 whole entry, looked up): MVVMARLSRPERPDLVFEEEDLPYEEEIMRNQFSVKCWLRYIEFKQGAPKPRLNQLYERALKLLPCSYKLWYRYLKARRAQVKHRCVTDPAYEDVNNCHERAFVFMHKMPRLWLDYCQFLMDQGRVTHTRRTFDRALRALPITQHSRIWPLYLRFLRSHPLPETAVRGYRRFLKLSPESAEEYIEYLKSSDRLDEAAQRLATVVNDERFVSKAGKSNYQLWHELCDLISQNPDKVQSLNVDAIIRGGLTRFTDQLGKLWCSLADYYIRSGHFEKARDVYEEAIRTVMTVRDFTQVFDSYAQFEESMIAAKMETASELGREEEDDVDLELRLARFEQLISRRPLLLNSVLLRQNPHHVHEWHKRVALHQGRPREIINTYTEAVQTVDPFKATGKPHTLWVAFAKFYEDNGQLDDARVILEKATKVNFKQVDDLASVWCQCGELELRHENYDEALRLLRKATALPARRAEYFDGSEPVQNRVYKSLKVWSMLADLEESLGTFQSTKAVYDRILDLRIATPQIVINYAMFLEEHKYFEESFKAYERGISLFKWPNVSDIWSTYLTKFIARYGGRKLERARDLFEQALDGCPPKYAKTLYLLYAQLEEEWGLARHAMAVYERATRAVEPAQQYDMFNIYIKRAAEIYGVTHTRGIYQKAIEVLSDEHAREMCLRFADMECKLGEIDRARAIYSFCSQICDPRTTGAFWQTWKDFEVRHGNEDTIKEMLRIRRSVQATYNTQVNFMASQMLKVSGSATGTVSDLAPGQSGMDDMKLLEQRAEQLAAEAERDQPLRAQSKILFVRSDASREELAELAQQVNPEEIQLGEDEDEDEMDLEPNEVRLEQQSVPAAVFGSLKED
Chain of UniProt Q9BTA9 (Q9BTA9 whole entry, looked up): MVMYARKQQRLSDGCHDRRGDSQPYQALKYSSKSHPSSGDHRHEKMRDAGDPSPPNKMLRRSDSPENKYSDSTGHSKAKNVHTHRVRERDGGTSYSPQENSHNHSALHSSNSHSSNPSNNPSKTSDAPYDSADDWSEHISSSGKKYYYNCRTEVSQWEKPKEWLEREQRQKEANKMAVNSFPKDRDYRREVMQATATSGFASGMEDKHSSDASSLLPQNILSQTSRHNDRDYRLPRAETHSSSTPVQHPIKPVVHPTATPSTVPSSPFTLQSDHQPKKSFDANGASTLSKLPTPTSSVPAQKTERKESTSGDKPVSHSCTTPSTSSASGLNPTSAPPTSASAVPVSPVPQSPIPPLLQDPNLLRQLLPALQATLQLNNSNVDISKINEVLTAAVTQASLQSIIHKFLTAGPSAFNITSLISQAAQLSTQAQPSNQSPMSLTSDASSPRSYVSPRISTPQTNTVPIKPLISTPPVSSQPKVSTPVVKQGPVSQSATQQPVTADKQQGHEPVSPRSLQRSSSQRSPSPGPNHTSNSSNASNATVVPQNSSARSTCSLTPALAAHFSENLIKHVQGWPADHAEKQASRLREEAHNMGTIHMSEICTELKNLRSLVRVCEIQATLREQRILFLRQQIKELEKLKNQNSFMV

Compound in the test: O=C(CCCCCCC(=O)Nc1ccccc1)NO [vorinostat]
Put plainly: log2 fold change, soluble protein after heating vs DMSO (PISA); higher = thermal stabilisation; K562 lysate, 10 uM; active = over 0.2 and 3.5 SD of the protein, either way, in both replicates (recomputed). In short, it runs like this: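 K562 pellets were dounce-homogenised in PBS pH 7.4 with 1 mM MgCl2, and the crude extract at 1 mg/mL protein was treated with 10 μM compound for 30 min. Aliquots were heated for 3 min across 48°C-58°C, pooled, and brought to 0.5% NP-40 at 4°C; soluble protein was the supernatant after 21,000xg for 90 min. Soluble protein was quantified by TMTpro 16plex LC-MS/MS with channel sums equalised, and reported as log2 fold change in thermal stability against DMSO controls, with values from duplicates.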
As to ZYG11A (UniProt Q6WRX3), the log2 fold change was 0.719 (active). With WRNIP1 (UniProt Q96S55), the log2 fold change was -0.521 (active). With ZMYM1 (UniProt Q5SVZ6), the log2 fold change was -0.202 (inactive).

Regarding WIPI1 (UniProt Q5MNZ9), the log2 fold change is 0.088 (inactive). Turning to ZMYM4 (UniProt Q5VZL5), the log2 fold change was -0.383 (active). As for XPO6 (UniProt Q96QU8), the log2 fold change is -0.401 (active). In the case of ZNF346 (UniProt Q9UL40), the log2 fold change is 0.137 (inactive).

As to ZC3H11A (UniProt O75152), the log2 fold change is -0.375 (active). For the target WAC isoform 5 (UniProt Q9BTA9), the log2 fold change is -0.002 (inactive). For UNC45A (UniProt Q9H3U1), the log2 fold change was -0.588 (active).

Consider UNC13A (UniProt Q9UPW8), for which the log2 fold change was -0.485 (inactive).

As to YBEY (UniProt P58557), the log2 fold change is -0.136 (inactive).

As for UQCRC2 (UniProt P22695), the log2 fold change is 0.123 (inactive). ZNF281 (UniProt Q9Y2X9): the log2 fold change was -0.403 (active).

Consider WRN (UniProt Q14191), for which the log2 fold change is -0.282 (active). WAS (UniProt P42768): the log2 fold change is -0.07 (inactive). Under UTRN isoform 2 (UniProt P46939) stands 0.173 (inactive); under XAB2 (UniProt Q9HCS7), -0.259 (active).

As to VASN (UniProt Q6EMK4), the log2 fold change was 0.233 (inactive). Turning to VANGL1 (UniProt Q8TAA9), the log2 fold change is 0.085 (inactive). Under USP22 (UniProt Q9UPT9) stands -0.323 (active); under WDR77 (UniProt Q9BQA1), -0.067 (inactive); under ZMYM2 (UniProt Q9UBW7), -0.609 (active). Regarding VARS (UniProt P26640), the log2 fold change was -0.275 (active).

With VPS35L (UniProt Q7Z3J2), the log2 fold change is -0.266 (active).

VPS54 (UniProt Q9P1Q0): the log2 fold change was -0.055 (inactive).
